D1 PAM = Potentiators of Human D1 Dopamine Receptor: qHTS | potentiation, % at 10 µM | HEK293 TREx D1 cells, calcium flux, dopamine EC20 potentiation | actives 0.036% (n = 360,000); in the data active = potentiation above about 30%
D3 antag = qHTS of D3 Dopamine Receptor Antagonist: qHTS; D(3) dopamine receptor (Homo sapiens), P35462; D3R cells, DiscoveRx beta-arrestin luminescence, antagonist mode; active compounds read low; max response, negative = inhibition, %; actives 2.5% (n = 360,000); in the data active = max response below about -50%; inconclusive = no clear call, values can overlap the other calls
Target sequence (P35462 whole entry, looked up): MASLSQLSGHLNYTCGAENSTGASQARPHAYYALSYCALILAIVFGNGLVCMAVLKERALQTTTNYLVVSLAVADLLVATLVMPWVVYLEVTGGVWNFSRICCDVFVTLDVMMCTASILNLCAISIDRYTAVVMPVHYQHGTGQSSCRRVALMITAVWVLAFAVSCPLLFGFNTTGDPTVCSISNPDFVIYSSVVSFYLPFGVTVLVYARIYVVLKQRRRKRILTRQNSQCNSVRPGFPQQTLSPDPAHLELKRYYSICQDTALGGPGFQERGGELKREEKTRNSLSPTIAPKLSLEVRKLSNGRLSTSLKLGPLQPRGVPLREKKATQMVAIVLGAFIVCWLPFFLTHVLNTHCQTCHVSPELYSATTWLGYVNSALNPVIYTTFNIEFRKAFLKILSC
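Cells expressing the human receptor were seeded at 1500 cells/well, incubated overnight at 37 degrees C in 5% CO2, then exposed to library compounds with dopamine controls for 90 minutes at 37 degrees C before luminescent detection.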
D1 ag = Allosteric Agonists of the Human D1 Dopamine Receptor: qHTS; D(1A) dopamine receptor (Homo sapiens), P21728; HEK293 T-REx D1 cells, calcium flux, agonist mode; activation, % at 2 µM; actives 1% (n = 360,000); AID 504660, 2011; in the data active = activation above about 30%
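Tetracycline-induced HEK293 TREx D1 cells, force-coupled to calcium signalling, were dye-loaded with a no-wash calcium kit. Compound was pin-added after a 10 s baseline. Fluorescence was read kinetically at 1 cycle/s for 180 s, with calcium rises flagged as agonism.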
D3 ag = qHTS of D3 Dopamine Receptor Agonist: qHTS; D3R DiscoveRx beta-arrestin cells, luminescence, 90 min; actives 0.58% (n = 410,000); AID 652048, 2013; max activation, %; in the data active = max activation above about 30%
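Agonist-mode cell screen: cells plated at 1500/well and incubated overnight at 37 °C, then exposed to library compounds for 90 min at 37 °C. Detection reagent was added for 30–60 min at room temperature, and luminescence was read.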
D1 antag = Antagonist of Human D 1 Dopamine Receptor: qHTS. D(1A) dopamine receptor (Homo sapiens), P21728. HEK293 TREx D1 cells, calcium flux, dopamine EC80; active compounds read low. activity change, negative = inhibition, % at 10 µM. actives 3.2% (n = 360,000). AID 504652, 2011; in the data active = activity change below about -30%
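Inducible Hek293 Trex D1 cells (tetracycline, overnight, 30 C). Calcium dye 30–90 min RT. Antagonist mode: EC80 dopamine added after 180 s compound read.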
Large screens that a line does not name were inactive; ! = not confirmed by another sample. In the library only some 6% were active in any assay of this set; here they are far more common.

CC(=O)N1CCCc2cc(S(=O)(=O)NCc3ccc(C)cc3)ccc21	D1 antag -37.3
O=C(CN1CCC(C(=O)c2ccc(F)cc2)CC1)NCc1ccccc1F	D3 antag -79.3
COc1ccc2[nH]c3c(c2c1)CCN1C(=O)C(CC(=O)NCCc2ccccn2)C[C@H](C(=O)N2CCCCC2)[C@@]31C (some centres undefined)	none (no result: D1 PAM, D1 ag, D1 antag)
Cc1cccc(C(=O)NCC(=O)N2CCN(S(=O)(=O)/C=C/c3ccccc3)CC2)c1	D1 antag -42.8
C/C=C/c1c(F)c(F)c(Oc2ccc(C(=O)O)cc2)c(F)c1F	D3 ag 31
Cc1ccc(C(=O)Nc2ccccc2C(=O)O)cc1S(=O)(=O)N1CCCCCC1	none (no result: D3 antag)
CCOC(=O)C1CCCN(c2nc3c(S(=O)(=O)c4ccc(CC)cc4)nnn3c3ccsc23)C1 (centres undefined)	none (no result: D3 antag)
O=C(c1ccccc1)c1ccccc1C(=O)N1CCOCC1	none
O=C(NC1CC(=O)N(c2cccc(F)c2)C1)C1CC1 (centres undefined)	none (no result: D3 antag, D1 antag)
N#Cc1ccc(NC(=O)COCc2cc(-c3ccc4c(c3)OCO4)on2)cc1	D1 antag -40 (no result: D3 antag)
CN1CCN(CCCNC(=O)c2ccc(/C=C3\Oc4ccccc4N(Cc4ccccc4F)C3=O)cc2)CC1	D1 ag 103, D1 antag -47
CC(C)CC(=O)NC(Nc1ccc([N+](=O)[O-])cc1)C(Cl)(Cl)Cl (centres undefined)	D1 antag -40.4
Cc1ccc2nc(C)c(C(=O)N/N=C/c3ccc(N4CCOCC4)cc3)cc2c1	D3 ag 31
Cc1c(/C=N/NC(=O)c2ccccc2O)c2ccccn2c1C(=O)c1ccc(F)cc1	D3 ag 31
O=C(Nc1cc(C(=O)N2CCCC2)ccc1N1CCCC1)c1ccccc1F	D3 ag 61
O=C(CCCc1ccccc1)Nc1ccccc1[N+](=O)[O-]	none
COc1cc(SC)ccc1C(=O)OCC(=O)N1CCN(C(C)=O)CC1	D3 antag -64
Cc1ccc2sc(N(CCCN(C)C)C(=O)CN3C(=O)c4ccccc4C3=O)nc2c1C	D1 ag 46
Cc1cccc(C)c1NC(=O)N1CCN(c2nc3ccccc3s2)CC1	none
c1ccc(CCn2c(SCc3ccccc3)nnc2-c2ccncc2)cc1	D1 ag 35
CC(C)(C)N(Cc1cc2ccccc2[nH]c1=O)C(=O)c1cccc([N+](=O)[O-])c1	D3 ag 46.9
Cc1ccc(-c2nnc(SCC#N)n2N)cc1	D1 antag -33
Cn1nnnc1SCCCNCc1cc(Cl)ccc1OCc1ccccc1	D1 ag 40.1 (no result: D3 antag)
COc1ccccc1Cn1ccn(Cc2c(F)cccc2Cl)c(=O)c1=O	none (no result: D3 antag)
OCCN(Cc1ccccc1)CC(O)COc1ccc2c(c1)OCO2 (centres undefined)	none
CCCc1ccc(OCC(O)CN2CCN(c3ccccn3)CC2)cc1 (centres undefined)	D3 ag 62
Cc1cccc2c1Sc1ccc(Cl)cc1CC2N1CCNCC1 (centres undefined)	D3 antag -53 (no result: D1 PAM, D1 ag, D1 antag)
CN(C)c1ccc(CNC(=O)CN2CCSc3ccc(S(=O)(=O)N(C)C)cc32)cc1	none (no result: D3 antag)
CC(C)(C)N(NC(=O)Nc1ccc(Cl)c(Cl)c1)C(=O)c1ccccc1	D1 ag 33
Nc1ncnc2nc(SCc3ccc(Cl)cc3Cl)[nH]c12	none
O=C1CCCC2=C1C(c1ccncc1)Nc1ccccc1N2 (centres undefined)	none
O=c1cc(-c2ccccc2)nc(SCc2nc(-c3cccc(C(F)(F)F)c3)no2)[nH]1	none (no result: D3 antag)
Cc1ccccc1-c1nc(SCC(=O)NCc2ccc(F)cc2)c2c(=O)n(C)c(=O)n(C)c2n1	none (no result: D3 antag)
CCOc1ccc(Cl)cc1CNCCCSc1nnnn1C	none (no result: D3 antag)
CCOC(=O)c1c(NC(=O)CSc2cn(CCNC(=O)c3ccccc3OC)c3ccccc23)sc2c1CCCC2	none (no result: D3 antag)
Cc1ccccc1N/C(=N/S(=O)(=O)c1cc(F)ccc1F)c1ccccc1	D1 antag -31.0
COc1ccc(-c2nn3c(-c4ccccc4)nnc3s2)cc1	D1 antag -30.6
COc1ccc2c(c1)N(C[C@H](C)CN(C)C)c1ccccc1S2	D3 antag -106 (no result: D1 PAM, D1 ag, D1 antag)
O=C(Oc1ccc(C(=S)N2CCOCC2)cc1)c1ccc([N+](=O)[O-])cc1[N+](=O)[O-]	none
O=C(CN1CCC(NC(=O)c2ccco2)CC1)Nc1ccccc1C(F)(F)F	none
COc1cccc(-n2c(SCC(=O)N3CCCc4ccccc43)nc3c([nH]c4ccccc43)c2=O)c1	D1 antag -35.1 (no result: D3 antag)
COc1ccccc1NC(=O)NCC(c1ccco1)N1CCCCC1 (centres undefined)	D3 antag inconclusive, D1 antag -41.3
O=C(NC1CCN(Cc2ccccc2)CC1)c1[nH]c(C(F)(F)F)nc1-c1ccccc1	D3 antag -85.4! (no result: D1 PAM, D1 ag, D1 antag)
O=[N+]([O-])c1cccc(/C=N/n2c(COc3ccccc3)n[nH]c2=S)c1	none
O=C(/C=C/c1ccccc1[N+](=O)[O-])NC1CCCC1	none (no result: D1 antag)
CC(=O)N1CC(C)Sc2ccc(S(=O)(=O)NCCc3ccc(C)cc3)cc21 (centres undefined)	D1 ag 31.2
COc1ccc(-c2noc(N3CCN(c4cccc(C)c4C)CC3)n2)cc1OC	none (no result: D3 antag)
O=C1CN(C(=O)c2cccc(Br)c2)C(c2ccccc2)c2cc(Cl)ccc2N1 (centres undefined)	none (no result: D3 antag)
CCCCCCn1nc(C(=O)OCC(=O)c2c(N)n(C)c(=O)n(C)c2=O)c2ccccc2c1=O	D3 ag 32
CCCCn1c(-c2cccc3ccccc23)nc2cc3[nH]c(=O)c(C(C)C)nc3cc21	none
COc1ccc2[nH]c(S(=O)Cc3ncc(C)c(OC)c3C)nc2n1 (centres undefined)	none (no result: D1 PAM, D3 antag, D1 ag, D1 antag)
CCc1nnc2c3ccccc3nc(Nc3ccc(F)c(Cl)c3)n12	none (no result: D3 antag)
COc1ccc(OCc2cccc(C(=O)Nn3cc([N+](=O)[O-])cn3)c2)cc1	D3 antag -65
COc1ccc(CC2(CO)CCN(S(=O)(=O)c3c(C)nn(C)c3Cl)CC2)cc1	none
CCOC(=O)CCCN1C(=O)CCn2nc(-c3cn(C)c4ccccc34)cc21	D1 antag -40 (no result: D3 antag)
Cc1ccccc1CNC(=O)c1ccccc1C	none
CCOc1ccccc1NC(=S)N(CCOC)C1CCN(C(C)=O)CC1	none
C=C1CCN([C@@H](CC(C)C)C(=O)NCCC(C)C)S(=O)(=O)c2ccccc21	D3 antag -50 (no result: D1 PAM, D1 ag, D1 antag)

Screens as filed in PubChem BioAssay.
